# Measurements: PubChem BioAssay AID504834 (National Center for Advancing Translational Sciences (NCATS), 2011)
# The campaign covered roughly 320,000 compounds. About 22,000 (6.9%) were called active. Inconclusive results (about 27%) are left out. Calls follow the shape of the dose curve; as a rule, active = well fitted inhibition curve with a large enough effect; inconclusive = small, poorly fitted or top-dose-only effect, or another doubt; inactive = no such curve, though single readings can be large or run the other way. What follows is part of a selection rich in actives, with near analogues and random picks from the rest.
# Assay: Primary qHTS for delayed death inhibitors of the malarial parasite plastid, 96 hour incubation
# Conditions: P. falciparum luciferase reporter growth; series mostly up to 28.7 µM; activity change, negative = inhibition: at the top concentration
# Method in brief: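 Infected RBCs, 2% Hct / 0.05% parasitemia final; luciferase-reporter P. falciparum; cpd 96 h, 37 C, 5% CO2; luciferase detection reagent; luminescence.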
# % is scaled to controls: 0 for no effect and ±100 for the full control effect; potency is read from the fitted curve at half-maximal effect.
Compound,Potency,"activity change, negative = inhibition"
Cc1ccccc1NC(=O)C1CCN(C(=O)NC2CCCCC2)CC1,–,14.1% (inactive)
COCCN(Cc1ccccc1)C(=O)Cc1ccc(S(=O)(=O)N2CCOCC2)s1,9.28 µM (active),–
COc1cccc(/C=N/Nc2cc(C)nc(-c3ccccc3O)n2)c1O,0.37 µM (active),–
O=C(CSc1nnnn1C1CCCC1)N1CCCCC1,0.586 µM (active),–
CCCOc1ccc(NC(=O)CC2C(=O)N(C)C(=S)N2Cc2ccc3c(c2)OCO3)cc1 (configuration not stated),0.329 µM (active),–
CCn1nccc1C(=O)Nc1ccc(S(=O)(=O)NC23CC4CC(CC(C4)C2)C3)cc1,6.57 µM (active),–
O=C(c1ccccc1)N1CCN(C(=O)N2CCCCC2)CC1,–,10.7% (inactive)
CS(=O)(=O)Nc1ccccc1N=C(c1ccccc1)c1ccccc1,–,3.7% (inactive)
CCN(C(=O)CSc1ncnc2c1cnn2-c1ccccc1)C1CCS(=O)(=O)C1 (configuration not stated),–,6.57% (inactive)
O=C(CN1CCN(S(=O)(=O)c2cccc(Cl)c2)CC1)N1CCCCC1,–,-7.81% (inactive)
CC1(c2ccc(Cl)cc2Cl)NC(=O)N(CC(=O)Nc2cccnc2Cl)C1=O (configuration not stated),–,-14.1% (inactive)
CCOc1ncccc1C(=O)NCCc1ccc(OC)cc1,–,-2.75% (inactive)
CCc1nnc(NC(=O)CSc2nc3c(c(=O)n2-c2ccccc2OC)SCC3)s1,8.28 µM (active),–
COc1ccccc1CCC(=O)NNC(=O)c1ccncc1,–,-3.56% (inactive)
Cc1ccc(NC(=O)COC(=O)CN2CCCCCC2=O)c(C)c1,–,33.1% (inactive)
CCOC(=O)COn1c(=O)c(-c2ccc(OCC)cc2)[n+]([O-])c2ccccc21,–,80.9% (inactive)
Cc1cc(C)cc(C(=O)NC(CC(N)=O)c2ccc(N3CCC(N4CCCCC4)CC3)c([N+](=O)[O-])c2)c1 (configuration not stated),–,73.1% (inactive)
COc1cc(C(=O)Nc2ncccc2C)ccc1OCC(=O)N1CCOCC1,–,-9.13% (inactive)
CC1(C(=O)O)CCC(C(=O)Nc2ccc(Cl)c(Cl)c2)C1(C)C (configuration not stated),10.4 µM (active),–
CCOC(=O)N1CCN(S(=O)(=O)c2ccc(OC)cc2)CC1,–,-14.5% (inactive)
Cc1ccc(SCc2cc(=O)[nH]c(N3CCCCC3)n2)cc1,5.22 µM (active),–
COCCN(C(=O)CCC(=O)Nc1nccs1)C(C(=O)NCCC(C)C)c1ccc(F)cc1 (configuration not stated),–,20% (inactive)
Cc1ccc(C(=O)Nc2nc(N)n(-c3ccccc3)n2)cc1,–,40.9% (inactive)
CCC1CCCCN1C(=O)CSc1nc(C)cc(C)n1 (configuration not stated),–,-20.6% (inactive)
O=C(COC(=O)Cn1cnc2ccccc2c1=O)NCc1ccccc1Cl,–,61.1% (inactive)

Compound,Potency,"activity change, negative = inhibition"
CC(C)CCn1c(=O)c2c(nc3n2CCCN3Cc2ccccc2)n(C)c1=O,6.57 µM (active),–
CCc1cc(C(=O)Nc2nnc(C3CC3)s2)sc1C,–,31% (inactive)
Cn1c(=O)c2c(nc(N3CCCCCC3)n2CC(O)COc2ccc(Cl)cc2)n(C)c1=O (configuration not stated),–,45.3% (inactive)
Cc1nn(-c2ccccc2)c2c1C(c1ccc(F)cc1)C(C#N)=C(N)O2 (configuration not stated),–,52.7% (inactive)
O=C(/C(=C/c1cccc(Cl)c1)c1nc2ccccc2[nH]1)c1ccccc1,11.7 µM (active),–
CN(CC(=O)NCCN1CCOCC1)S(=O)(=O)c1ccc(F)cc1,–,20.1% (inactive)
O=C(CSc1nnc(-c2cnccn2)n1Cc1ccco1)c1ccc(Cl)c(Cl)c1,–,12.7% (inactive)
COc1cc2ccccc2cc1C(=O)N1CCOCC1,–,6.89% (inactive)
COc1ccc(NS(=O)(=O)c2ccc(C)c(C(=O)NNC(=O)c3csc(N4CCOCC4)n3)c2)cc1,–,-1.4% (inactive)
O=C(NC1CCCCCCC1)c1cccs1,–,23.4% (inactive)
Cc1cccc(NC(=O)CN2CCN(C(=O)C3CCN(C(=O)/C=C/c4ccccc4)CC3)CC2)c1C,–,0.105% (inactive)
O=C(Nc1cccc(Cl)c1N1CCOCC1)c1ccc2c(c1)OCCO2,–,47.9% [at 5.75 µM] (inactive)
O=C(N/N=C/c1ccco1)c1csc2c1CCCC2,–,1.77% (inactive)
CCOC(=O)c1ccc(S(=O)(=O)N(CCO)Cc2cc3cc(OC)c(OC)cc3[nH]c2=O)cc1,–,-9.56% (inactive)
Oc1ccccc1CN1CCN(C(c2ccccc2)c2ccccc2)CC1,0.828 µM (active),–
Cc1ccc(C(=O)Nc2ccc3c(c2)OCO3)cc1S(=O)(=O)N1CCCCC1,–,46.5% (inactive)
CCOC(=O)Cn1c(CN(Cc2ccccc2)Cc2ccccc2)nc2c1c(=O)[nH]c(=O)n2C,3.29 µM (active),–
N#CCSc1nc2ccc(N3CCOCC3)cc2c(=O)n1CCc1ccccc1,13.1 µM (active),–
CN(CC(=O)Nc1ccc(Cl)cc1)C(=O)CNC(=O)c1ccc2ccccc2c1,–,34.5% (inactive)
CC(C)c1nc(SCC(=O)Nc2cccc(C(=O)O)c2)c2c3c(sc2n1)CCCC3,–,39.3% (inactive)
CCN(CC)CCC(c1ccc2c(c1)OCO2)c1c(OC)cc(OC)c2c(-c3ccccc3)cc(=O)oc12 (configuration not stated),5.22 µM (active),–
CCc1cccc(NC(=O)COC(=O)C2CCN(c3ccc(C(F)(F)F)cn3)CC2)c1,–,0% (inactive)
COc1ccc(C2CC(c3cccs3)=NN2c2ccc(F)cc2)cc1OC (configuration not stated),–,0% (inactive)
COC(=O)COc1ccc2c(=O)c(Oc3ccccc3Br)coc2c1,–,0.781% (inactive)
CC(=O)N1c2ccc(S(=O)(=O)N3CCCC(C(=O)Nc4cccc(Cl)c4)C3)cc2CC1C (configuration not stated),–,-15.3% (inactive)

Compound,Potency,"activity change, negative = inhibition"
N#CC1=C(N)OC2=C(C(=O)CCC2)C1C1CC=CCC1 (configuration not stated),–,40.6% (inactive)
O=c1c2ccccc2cnn1Cc1n[nH]c(=S)n1-c1ccccc1F,–,24.1% (inactive)
O=C(Nc1cccc(F)c1)NC1CCCCCCC1,–,-19.5% (inactive)
O=C(CCn1c(SCC(=O)c2ccccc2)nc2ccccc2c1=O)NCc1ccc(F)cc1,–,0% (inactive)
Cc1cc(NS(=O)(=O)c2ccc(NC(=O)c3cccnc3)cc2)nc(C)n1,–,20.1% (inactive)
COc1ccc(N2CCN(S(=O)(=O)c3ccc4c(c3)NC(=O)C(C)C(=O)N4)CC2)cc1 (configuration not stated),–,10.7% (inactive)
CC(=O)c1ccc(N2CCN(C(=O)CCNC(=O)Cn3ccc4ccccc4c3=O)CC2)cc1,–,28% (inactive)
CCOc1ccccc1C(=O)NCc1ccco1,inactive,–
O=C(NCCCN1CCN(Cc2ccccc2)CC1)C1CCN(S(=O)(=O)N2CCCC2)CC1,–,-16% (inactive)
COc1ccc(/C=C(\NC(=O)c2ccccc2)C(=O)NCCN2CCOCC2)cc1OC,–,20.6% (inactive)
COc1ccccc1C(=O)NC(CCSC)C(=O)N1CCN(C/C=C/c2ccccc2)CC1 (configuration not stated),11.7 µM (active),–
Cc1onc(-c2c(F)cccc2Cl)c1C(=O)N(C)CC(=O)Nc1cccc(F)c1,–,-17.1% (inactive)
CN(CC(=O)Nc1ccc(N2CCOCC2)cc1)CC(=O)Nc1ccccc1[N+](=O)[O-],–,10.3% (inactive)
Cc1cccc(Cn2c(SCCO)nc3c2c(=O)n(C)c(=O)n3C)c1,–,-16.9% (inactive)
Cc1ccc(SCc2c(C(=O)N/N=C/C3CC=CCC3)nnn2-c2nonc2N)cc1 (configuration not stated),–,3.06% (inactive)
O=C(O)C1=C[C@H](c2cccs2)C[C@H](OCCCCO)O1,–,40.2% (inactive)
COc1ccc(C2(C)NC(=O)N(CC(=O)c3ccc4c(c3)OCO4)C2=O)cc1 (configuration not stated),–,67.1% (inactive)
Cc1cccc(NC(=O)c2ccc3c(=O)n(CC4CCCO4)c(=S)[nH]c3c2)c1 (configuration not stated),–,2.86% (inactive)
O=C(Nc1ccc(S(=O)(=O)N2CCCC2)cc1Cl)C1=COCCO1,–,21.5% (inactive)
CCCN(CCC)S(=O)(=O)c1ccc(C(=O)NNC(=O)c2cc(OC)c(OC)c(OC)c2)cc1,–,-3.24% (inactive)
Cc1ccc(NS(=O)(=O)c2c(C)[nH]c(C)c2C(=O)N2CCCCC2)c(C)c1,–,-29.1% (inactive)
O=C(O)c1cc(S(=O)(=O)N(Cc2ccccc2)c2ccccc2)ccc1Cl,–,68.6% (inactive)
CCCCCCCCCCOC(=O)Cn1c(COc2cccc(OC)c2)[n+](C)c2ccccc21,3.29 µM (active),–
O=C(O)c1c(NC(=O)N2CCCC2)sc2c1CCCC2,–,17.1% (inactive)
NC(=O)C1CCN(C(=O)CC2C(=O)NCCN2Cc2cccc(Oc3ccccc3)c2)CC1 (configuration not stated),–,2.05% (inactive)

Compound,Potency,"activity change, negative = inhibition"
NC(=O)COc1ccccc1C(=O)NC12CC3CC(CC(C3)C1)C2,–,27.2% (inactive)
COCCCN(C(=O)CSCc1ccc(C)cc1)c1c(N)n(Cc2ccccc2)c(=O)[nH]c1=O,–,-14% (inactive)
COc1ccc(-c2ocnc2C(=O)Nc2ccc3c(c2)CCC3)cc1,–,13% (inactive)
O=S(=O)(c1cccc(Cn2nnc(-c3ccc(F)cc3)n2)c1)N1CCOCC1,–,-12.7% (inactive)
CCOc1c(OC)cc(C2C(C#N)=C(N)Oc3n[nH]c(-c4ccncc4)c32)cc1OC (configuration not stated),–,16.2% (inactive)
COc1ccc(S(=O)(=O)N2CCOCC2)cc1NC(=O)CSc1cc(C)ccc1C,7.38 µM (active),–
Cc1ccc(-c2nc(CS(=O)CC(=O)NC3CCCC3)c(C)o2)cc1 (configuration not stated),4.65 µM (active),–
CC(C)=CC(=O)Nc1nnc(-c2ccc(F)cc2)s1,–,31.8% (inactive)
COc1ccc(F)c(-c2nc(CN3CCC(c4ccccc4)CC3)c(C)o2)c1,–,-24.4% (inactive)
O=C(Nc1ccccc1C(=O)O)c1ccc(N2C(=O)C3CC=CCC3C2=O)cc1 (configuration not stated),–,0% (inactive)
O=C(NC1CC1)c1ccc2c(c1)NC(=O)c1ccccc1S2,8.28 µM (active),–
Cc1cc(=O)n2nc(N3CCCC3C(=O)NCCCN3CC(C)CC(C)C3)sc2n1 (configuration not stated),–,-31.2% (inactive)
O=C(Cc1ccccc1F)NC1CCSc2ccccc21 (configuration not stated),–,-14.4% (inactive)
CN(CC(=O)Nc1ccc(F)cc1)C(=O)c1ccc(-c2ccc(Cl)cc2)o1,2.33 µM (active),–
O=C(/C=C/c1cccc(F)c1)NC1CC1,–,4.57% (inactive)
CCN(CC(=O)NCc1cccs1)C(=O)/C=C/c1ccc(C)cc1,–,-23.7% (inactive)
COc1ccccc1CNS(=O)(=O)CC12CCC(CC1=O)C2(C)C (configuration not stated),–,-8.22% (inactive)
O=C(Nc1ccc(Cl)cc1)N1CCc2[nH]c3ccccc3c2C1,–,0% (inactive)
Cc1occc1C(=O)N1CCCc2ccccc21,10.4 µM (active),–
Cc1cccc(C)c1NC(=S)N1CCCCCC1,–,20.3% (inactive)
COc1cccc(C2CC(c3ccccc3)=NN2S(=O)(=O)c2ccccc2)c1OC (configuration not stated),–,-2.15% (inactive)
CSc1cc(C)[nH]c(=O)n1,–,0% (inactive)
